Screening data (PubChem BioAssay)
Sampled rows, rich in hits. Any-hit rate of the full collection: about 3.4%.
hgDAF-12 ag – H. glycines DAF-12 receptor agonists, primary screen, cell-based, luminescence, HEK293, GAL4 fusion, UAS-luciferase; activation, % at 6.8 µM; HEK293 GAL4-hgDAF12 UAS-luciferase reporter, agonist luminescence; normalized to butyrate control; 370,000 tested, 1.8% active; AID 687014, 2013;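 active = activation above a cutoff set at the mean of all screened compounds plus 3 SD, cut at about 10% in these data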;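 note: 0% = DMSO wells and 100% = sodium butyrate wells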
hcDAF12 agonist – H. contortus DAF-12 nuclear receptor activators, primary screen, cell-based, luminescence, HEK293, lit1-tk-luc reporter. HEK293 hcDAF-12 lit1-tk-luc reporter; 0% DMSO, 100% Δ7-dafachronic acid. activation, % at 6.8 µM. AID 652067, 2013. 370,000 tested, 1.4% active;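 active = activation above the mean of all tested compounds plus 3 SD, cut at about 5.5% in these data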;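 note: 100% = response to 3 µM Δ7-dafachronic acid high control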
NF-kB neuron act – activators of NF-kB expression in neurons, primary screen, cell-based, HTS; fold change at 12.5 µM; 190,000 tested, 1.6% active; AID 1239, 2008; human neuronal cells, NF-kB reporter expression; active compounds read high; in the data active = fold change above about 3.3
ssDAF12 agonist – S. stercoralis DAF-12 nuclear receptor activators, primary screen, cell-based, luminescence, HEK293, GRIP1 co-expression, lit1-tk-luc; HEK293 ssDAF-12/GRIP1 lit1-tk-luc reporter; % of 3 µM dafachronic acid response; Nuclear hormone receptor DAF-12 (Strongyloides stercoralis); activation, % at 6.8 µM; 370,000 tested, 1% active;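 active = activation above the mean over all tested compounds plus 3 SD, cut at about 0.9% in these data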;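 note: 0% = DMSO-only wells and 100% = 3 µM delta7-dafachronic acid wells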
APP 5'UTR act – activators of APP 5'UTR luciferase reporter, primary screen, SH-SY5Y cells. SH-SY5Y APP 5'UTR luciferase reporter, luminescence; zero percent = DMSO vehicle wells. activation, % at 2 µM. 190,000 tested, 1% active;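 active = activation above a set limit, based on mean plus 3 SD of controls, cut at about 140% in these data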
Active calls of the source: *.

How did N#C/C(=C/c1ccc(N2CCCCC2)o1)C(=O)Nc1ccc2ccccc2c1 do in these assays?
hgDAF-12 ag: 1.1; hcDAF12 agonist: -2.9; NF-kB neuron act: 1.09; ssDAF12 agonist: -1.9; APP 5'UTR act: 18.0

What do the screens show for `CN1C(=O)[C@@]2(O[C@H]3C=CC=CN3C3=C2C(=O)CCC3)c2cccc(Br)c21`?
hgDAF-12 ag: -1.7; hcDAF12 agonist: -2.0; ssDAF12 agonist: 0.9*

How did O=C(Nc1ccc2c(c1)OCO2)c1cc(C2CC2)on1 do in these assays?
hgDAF-12 ag: 8.9; hcDAF12 agonist: 4.1; NF-kB neuron act: 3.93*; ssDAF12 agonist: -0.1; APP 5'UTR act: 61.5

Results for O=C(Nc1ccc(Cl)cn1)c1ccc([N+](=O)[O-])o1 ?
hgDAF-12 ag: -3.9; hcDAF12 agonist: -2.0; NF-kB neuron act: 5.91*; ssDAF12 agonist: -1.5; APP 5'UTR act: -47.4

Results for COC(=O)[C@]12C[C@H](CC(=O)NCC3CCCCC3)C(=O)N(Cc3ccco3)C1=C[C@H](C(C)(C)C)O[C@@H]2C ?
hgDAF-12 ag: -3.9; hcDAF12 agonist: -1.7; ssDAF12 agonist: -1.5

What do the screens show for `CC(C)CN(C)C(=O)CCc1nnc(Cc2cccc(C(F)(F)F)c2)o1`?
hgDAF-12 ag: 11.4*; hcDAF12 agonist: 2.3; NF-kB neuron act: 2.1; ssDAF12 agonist: -0.8; APP 5'UTR act: 66.0

What do the screens show for `COc1ccc(CN2C(=O)[C@@](O)(c3cccn3C)c3cc(F)ccc32)cc1`?
hgDAF-12 ag: -1.7; hcDAF12 agonist: -1.3; ssDAF12 agonist: -0.8

Results for O=C(CCc1ccccc1)Nc1ccc2c(c1)OCCO2 ?
hgDAF-12 ag: 11.8*; hcDAF12 agonist: 3.4; NF-kB neuron act: 4.54*; ssDAF12 agonist: 0.3; APP 5'UTR act: 132.1

Results for COc1cccc(C(=O)Nc2ccc3[nH]ncc3c2)c1 ?
hgDAF-12 ag: 10.5*; hcDAF12 agonist: 4.8; ssDAF12 agonist: -0.1

How did CCn1c(COc2ccc(C)cc2)nnc1SCC(=O)Nc1ccc(Oc2ccccc2)cc1 do in these assays?
hgDAF-12 ag: -0.9; hcDAF12 agonist: -0.9; ssDAF12 agonist: -1.2

Results for COc1ccccc1Nc1nnc(SCC2CCCCO2)s1 (centres undefined) ?
hgDAF-12 ag: 11.2*; hcDAF12 agonist: 6.0*; NF-kB neuron act: 5.17*; ssDAF12 agonist: 0.3; APP 5'UTR act: 176.2*

How did CCOC(=O)c1cccc(NC(=O)c2ccc(NC(=O)c3ccco3)cc2)c1 do in these assays?
hgDAF-12 ag: -3.6; hcDAF12 agonist: -3.2; ssDAF12 agonist: -1.3

What do the screens show for `Cc1cc(/C=C(\C#N)C(=O)NCCc2c[nH]c3ccccc23)c(C)n1C`?
hgDAF-12 ag: -2.2; hcDAF12 agonist: -3.0; NF-kB neuron act: 0.9; ssDAF12 agonist: -1.5; APP 5'UTR act: -0.6

How did COc1cccc(-c2cc(C(C)=O)c3n(c2=O)CCC3)c1OC do in these assays?
hgDAF-12 ag: -0.1; hcDAF12 agonist: -1.3; ssDAF12 agonist: -1.5

Results for Cc1ccc(C)c(NC(=O)C2CCCN2S(=O)(=O)c2cccc3cccnc23)c1 (centres undefined) ?
hgDAF-12 ag: 2.1; hcDAF12 agonist: -2.9; ssDAF12 agonist: -1.5

What do the screens show for `COc1ccc(OCc2cc(C(=O)N(C)Cc3nccn3C)no2)c2ccccc12`?
hgDAF-12 ag: 3.5; hcDAF12 agonist: -0.3; ssDAF12 agonist: -0.4

How did O=C(NC1CCCCN(Cc2cccc(C(F)(F)F)c2)C1=O)c1cccc([N+](=O)[O-])c1 (centres undefined) do in these assays?
hgDAF-12 ag: -1.4; hcDAF12 agonist: -1.1; ssDAF12 agonist: -1.7

How did CC(C)CCNC(=O)C1CC(c2cccc([N+](=O)[O-])c2)=NO1 (centres undefined) do in these assays?
hgDAF-12 ag: -1.1; hcDAF12 agonist: -1.4; NF-kB neuron act: 1.06; ssDAF12 agonist: -0.9; APP 5'UTR act: 6.7

What do the screens show for `COc1ccccc1C(=O)NCCC(=O)Nc1ccc(C)cn1`?
hgDAF-12 ag: 1.1; hcDAF12 agonist: 5.7*; ssDAF12 agonist: -0.3

What do the screens show for `CCOC(=O)[C@@]12CCC3=C1N(CCC3)C(=O)[C@H](CC(=O)NCCc1ccccc1OC)C2`?
hgDAF-12 ag: -1.9; hcDAF12 agonist: -3.4; ssDAF12 agonist: 0.9*

How did Cc1ccc(/C=C(\C#N)c2nc3ccccc3[nH]2)s1 do in these assays?
hgDAF-12 ag: 8.0; hcDAF12 agonist: 4.9; NF-kB neuron act: 6.07*; ssDAF12 agonist: 0.5; APP 5'UTR act: 215.2*

How did O=C(CSc1ncccn1)NCc1ccc(Cl)cc1 do in these assays?
hgDAF-12 ag: 5.6; hcDAF12 agonist: 1.3; NF-kB neuron act: 1.55; ssDAF12 agonist: -0.8; APP 5'UTR act: 10.4

Results for O=C1CSc2ccc(C(=O)N3CCCC(C(=O)N4CCCCC4)C3)cc2N1 (centres undefined) ?
hgDAF-12 ag: 4.0; hcDAF12 agonist: -0.3; ssDAF12 agonist: -0.2

What do the screens show for `CCCc1cc(C(=O)NC2CCCCC2)no1`?
hgDAF-12 ag: 12.8*; hcDAF12 agonist: 1.9; NF-kB neuron act: 1.98; ssDAF12 agonist: 0.5; APP 5'UTR act: 66.8

How did Cc1cc(NC(=O)NC(=O)c2cccc(OC(F)(F)C(F)F)c2)n[nH]1 do in these assays?
hgDAF-12 ag: 5.9; hcDAF12 agonist: 1.5; NF-kB neuron act: 1.7; ssDAF12 agonist: -0.6; APP 5'UTR act: 55.0

How did CCNC(=S)NNC(=O)c1cnccn1 do in these assays?
hgDAF-12 ag: 4.4; hcDAF12 agonist: -3.3; ssDAF12 agonist: -1.0

What do the screens show for `COc1cccc(/C=C/C(=O)c2ccc3c(c2)OCCO3)c1OC`?
hgDAF-12 ag: 10.5*; hcDAF12 agonist: 0.0; ssDAF12 agonist: -0.7

What do the screens show for `O=C(CSc1ccc2ccccc2n1)c1ccc2c(c1)OCO2`?
hgDAF-12 ag: 9.7; hcDAF12 agonist: 5.3; NF-kB neuron act: 1.17; ssDAF12 agonist: 2.3*; APP 5'UTR act: 44.2

What do the screens show for `O=C(Nc1ccc(C(O)(C(F)(F)F)C(F)(F)F)cc1)c1ccccc1C(F)(F)F`?
hgDAF-12 ag: -0.1; hcDAF12 agonist: -1.4; ssDAF12 agonist: -1.4

What do the screens show for `O=C1C(=Cc2cccs2)C(=O)c2ccccc21`?
hgDAF-12 ag: -0.3; hcDAF12 agonist: -1.3; NF-kB neuron act: 1.23; ssDAF12 agonist: -1.1; APP 5'UTR act: 3.2

What do the screens show for `Cc1cc(/C=N/NC(=O)c2cccc(F)c2)c(C)n1-c1ccccc1`?
hgDAF-12 ag: 11.0*; hcDAF12 agonist: 2.1; NF-kB neuron act: 0.74; ssDAF12 agonist: 0.4; APP 5'UTR act: 79.5

What do the screens show for `C[C@H]1CN(c2ccc(N3CCNC[C@@H]3C)cc2C#N)CCN1Cc1ccccc1`?
hgDAF-12 ag: 2.6; hcDAF12 agonist: -0.5; ssDAF12 agonist: -0.4

Results for O=C1C(Cl)=C(Nc2ccccc2O)C(=O)N1c1ccccc1 ?
hgDAF-12 ag: 7.8; hcDAF12 agonist: 4.7; NF-kB neuron act: 4.32*; ssDAF12 agonist: 0.2; APP 5'UTR act: 45.7

What do the screens show for `Cc1ccc2[nH]c(-c3cccc(N)c3)cc2c1`?
hgDAF-12 ag: 6.4; hcDAF12 agonist: 1.4; NF-kB neuron act: 3.28; ssDAF12 agonist: -0.4; APP 5'UTR act: 151.5*
